# Experimental data: PubChem BioAssay (Tox21)
# Calls of active or inactive are those of the source. The call rests on the fitted dose curve; in most records, active means well fitted curve in the direction sought with a large enough effect in the repeat runs; inconclusive means weak or mixed curves; inactive means flat fitted curve, though single readings scatter.
# Test: qHTS assay to test for compound auto fluorescence at 460 nm (blue) in HEK293 cells (AID 720678)
# Conditions: blue autofluorescence 405/460 nm; series mostly up to 46 µM; fluorescence, % of triamterene: at the top concentration
# Description: National Center for Advancing Translational Sciences [NCATS]
# NIH Chemical Genomics Center [NCGC]
# U.S. Environmental Protection Agency [EPA]
# National Institutes of Environmental Health Sciences [NIEHS]
# National Toxicology Program [NTP]
# U.S. Food and Drug Administration [FDA]
# Compound auto fluorescence often interferes with screening of the compound library against various biological targets and signaling pathways. Some of these compounds may have fluorophoric properties. Such properties may interfere with the assay outputs resulting in false positives and/or negatives. To decrease such complications and ensure the compound activities are relevant in terms of biological response, the Tox21 10K compound library was screened for auto fluorescence.
# From the fluorophores used as reporter signals in our screening assays, the auto fluorescence equivalencies of compounds against three fluorophores have been evaluated: Triamterene, Fluorescein and Rose Bengal sodium for blue, green and red fluorescence, respectively. The fluorescence intensities were measured using Excitation/Emission wavelengths at 405/460nm, 485/535nm and 540/590nm for blue, green and red labels, respectively. This assay includes the blue fluorescence data.
# Tox21 Assay Protocol Summary:
# 2,000 HEK293 cells in 5 uL of culture medium containing 10% dialyzed FBS per well were dispensed into black wall/clear bottom 1536-well plates using a Multidrop Combi Dispenser (Thermo Scientific). The assay plates were incubated for 4-5 hr at 37C to allow cell attachment to the well bottom, followed by the transfer of 23 nL compound or DMSO vehicle by a pintool work station (Kalypsys, San Diego, CA). After the assay plates were incubated overnight at 37C and 5% CO2, fluorescence intensities in the assay plates were measured by an Envision (PerkinElmer, Shelton, CT) plate reader using three labels for measuring blue, green and red fluorescence at […] 460, 535 and 590nm respectively.
# On the % scale 0 is the no-effect control and ±100 the full control effect.
row,Structure (SMILES),"fluorescence, % of triamterene"
1,NC[C@@H]1O[C@H](O[C@H]2[C@@H](O)[C@H](O[C@@H]3[C@@H](O)[C@H](N)C[C@H](N)[C@H]3O[C@H]3O[C@H](CO)[C@@H](O)[C@H](O)[C@H]3N)O[C@@H]2CO)[C@H](N)[C@@H](O)[C@@H]1O,-0.228% (inactive)
2,CC1(C)S[C@@H]2[C@H](NC(=O)Cc3ccccc3)C(=O)N2[C@H]1C(=O)O,-0.0088% (inactive)
3,CC1(C)C2CC[C@]3(C)[C@H](C(=O)C=C4[C@@H]5C[C@@](C)(C(=O)O)CC[C@]5(C)CC[C@]43C)[C@@]2(C)CC[C@@H]1O[C@H]1O[C@H](C(=O)O)[C@@H](O)[C@H](O)[C@H]1O[C@@H]1O[C@H](C(=O)O)[C@@H](O)[C@H](O)[C@H]1O (stereo not given in full),1.28% (inactive)
4,CC[C@H]1OC(=O)[C@H](C)[C@@H](O[C@H]2C[C@@](C)(OC)[C@@H](O)[C@H](C)O2)[C@H](C)[C@@H](O[C@@H]2O[C@H](C)C[C@H](N(C)C)[C@H]2O)[C@](C)(O)C[C@@H](C)[C@@H]2N[C@@H](COCCOC)O[C@@H]([C@H]2C)[C@]1(C)O,0.0581% (inactive)
5,OC(CN1CCCCC1)c1cc(-c2ccccc2)on1 (stereo not given),0.062% (inactive)
6,COC(=O)CCC(=O)CN,0.201% (inactive)
7,Cc1cc(Nc2ccccc2C(=O)O)ccc1Cl,-0.0099% (inactive)
8,CO[C@H]1O[C@@H]2O[C@@]3(C)CC[C@H]4[C@H](C)CC[C@@H]([C@H]1C)[C@@]24OO3,0.117% (inactive)
9,Cc1cc(-n2c(=O)[nH]c(=O)n(C)c2=O)ccc1Oc1ccc(S(=O)(=O)C(F)(F)F)cc1,-0.0471% (inactive)
10,C[N+](C)(CCCCCC[N+](C)(C)C1c2ccccc2-c2ccccc21)C1c2ccccc2-c2ccccc21,0.0663% (inactive)
11,CCCC(=O)O[C@]1(C(=O)COC(=O)CC)[C@@H](C)C[C@H]2[C@@H]3CCC4=CC(=O)C=C[C@]4(C)[C@@]3(F)[C@@H](O)C[C@@]21C,-0.0127% (inactive)
12,O=C(COc1ccc(Cl)cc1)OCCNC12CC3CC(CC(C3)C1)C2,-0.154% (inactive)
13,NCCCNCCCCNC(=O)C(O)NC(=O)CCCCCCN=C(N)N (stereo not given),0.138% (inactive)
14,CN(CCO)CC(O)Cn1cnc2c1c(=O)n(C)c(=O)n2C (stereo not given) (tested in a mixture with another compound),2.26% (inactive)
15,COc1cc2[nH]c(C)c(CCN3CCN(c4ccccc4)CC3)c2cc1OC,0.254% (inactive)
16,CCCCCCCCCCCCCCCCCCCCCC(=O)Nc1ccn([C@@H]2O[C@H](CO)[C@@H](O)[C@@H]2O)c(=O)n1,-0.004% (inactive)
17,CCOC(=O)c1c[nH]c2cc(OCC(C)C)c(OCC(C)C)cc2c1=O,0.0441% (inactive)
18,OCC(O)COc1ccc(Cl)cc1 (stereo not given),-0.0214% (inactive)
19,CN[C@H]1CCc2cc(OC)c(OC)c(OC)c2-c2ccc(OC)c(=O)cc21,0.0946% (inactive)
20,CC(=O)O[C@H]1C(=O)[C@@]2(C)[C@H]([C@H](OC(=O)c3ccccc3)[C@]3(O)C[C@H](OC(=O)[C@H](O)[C@@H](NC(=O)c4ccccc4)c4ccccc4)C(C)=C1C3(C)C)[C@]1(OC(C)=O)CO[C@@H]1C[C@@H]2O,-0.309% (inactive)

row,Structure (SMILES),"fluorescence, % of triamterene"
1,Cc1c(O)cc2c(c1C)O[C@](C)(CCC[C@H](C)CCC[C@H](C)CCCC(C)C)CC2,-0.0325% (inactive)
2,CC(=O)Nc1ccc(OC(=O)c2ccccc2O)cc1,0.0896% (inactive)
3,N[C@@H](C(=O)N[C@@H]1C(=O)N2C(C(=O)O)=C(Cl)CC[C@H]12)c1ccccc1,0.972% (inactive)
4,CC1=C(C(=O)OCCN(Cc2ccccc2)c2ccccc2)C(c2cccc([N+](=O)[O-])c2)C(P2(=O)OCC(C)(C)CO2)=C(C)N1 (stereo not given),-0.154% (inactive)
5,OCCO[C@@H]1[C@@H](O)[C@H](O)[C@@H](CO)O[C@@H]1O,-0.0564% (inactive)
6,CC[C@@]1(O)C(=O)OCc2c1cc1n(c2=O)Cc2cc3c([N+](=O)[O-])cccc3nc2-1,0.0329% (inactive)
7,C[C@H](N)C(=O)N[C@@H](C)P(=O)(O)O,-0.152% (inactive)
8,CC(C)(C)NCC(O)c1ccc(O)c(CO)n1 (stereo not given),0.23% (inactive)
9,Cc1cc2nc3c(=O)[nH]c(=O)nc-3n(C[C@H](O)[C@H](O)[C@H](O)COP(=O)(O)OP(=O)(O)OC[C@H]3O[C@@H](n4cnc5c(N)ncnc54)[C@H](O)[C@@H]3O)c2cc1C,5.42% (inactive)
10,CC(=O)N[C@@H](CC(=O)N[C@@H](CCC(=O)O)C(=O)O)C(=O)O,-0.199% (inactive)
11,CO[C@H]1C[C@@H]2CC[C@@H](C)[C@@](O)(O2)C(=O)C(=O)N2CCCC[C@H]2C(=O)O[C@H]([C@H](C)C[C@@H]2CC[C@@H](OC(=O)C(C)(CO)CO)[C@H](OC)C2)CC(=O)[C@H](C)/C=C(\C)[C@@H](O)[C@@H](OC)C(=O)[C@H](C)C[C@H](C)/C=C/C=C/C=C/1C,0.0794% (inactive)
12,COc1ccc(CNCC(O)COc2ccc3[nH]c(=O)ccc3c2)cc1OC (stereo not given),0.115% (inactive)
13,COC(F)(F)C(Cl)Cl,-0.004% (inactive)
14,O=C(NNCNNC(=O)c1ccncc1)c1ccncc1,0.026% (inactive)
15,CCCCCCCCCCCCCCCCCC(=O)OC[C@@H](O)[C@H]1OC[C@H](O)[C@H]1O,-0.0822% (inactive)
16,N#Cc1ccc2c(c1)N(CCCN1CCC(O)CC1)c1ccccc1S2,2.06% (inactive)
17,CC(=O)O[C@H]1C[C@@H]2CC[C@@H]3[C@H](CC[C@@]4(C)[C@H]3C[C@H](N3CC[N+](C)(C)CC3)[C@@H]4OC(C)=O)[C@@]2(C)C[C@@H]1N1CC[N+](C)(C)CC1,0.0269% (inactive)
18,CS(=O)(=O)OCC(O)C(O)COS(C)(=O)=O (stereo not given),0.0619% (inactive)
19,CO[C@H]1C[C@H](O[C@H]2[C@H](C)O[C@@H](O[C@@H]3/C(C)=C/C[C@@H]4C[C@@H](C[C@]5(C=C[C@H](C)[C@@H](C6CCCCC6)O5)O4)OC(=O)[C@@H]4C=C(C)[C@@H](O)[C@H]5OC/C(=C\C=C\[C@@H]3C)[C@]54O)C[C@@H]2OC)O[C@@H](C)[C@@H]1O,0.139% (inactive)
20,CC(=O)[C@@]1(O)CC[C@H]2[C@@H]3C=C(Cl)C4=CC(=O)CC[C@]4(C)[C@H]3CC[C@@]21C,-0.0059% (inactive)
